From PubChem BioAssay (NCI)
About 83,000 compounds went through this panel and 20% of them were active in at least one assay; those are over-represented in the sample as a whole.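 The test compound was applied at a single concentration to cells in 96-well plates for 48 hours, and percent growth was recorded.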 Values without a mark were called inactive. Activity calls are given as the source filed them. Rule for the calls: active = growth percent below 10; inactive = the rest.

Columns and labels:
Assay in all cases: NCI-60 one-dose screen, 48 h (100 = growth as untreated, 0 = no growth, -100 = all killed)
[1] = test system: SK-MEL-2 melanoma; conditions: 10 µM unless noted
[2] = test system: EKVX NSCLC; conditions: 10 µM unless noted
[3] = test system: SN12C renal; conditions: 10 µM unless noted
[4] = test system: UO-31 renal; conditions: 10 µM unless noted
[5] = test system: TK-10 renal; conditions: 10 µM unless noted
[6] = test system: ACHN renal; conditions: 10 µM unless noted
[7] = test system: CAKI-1 renal; conditions: 10 µM
[8] = test system: A498 renal; conditions: 10 µM unless noted
[9] = test system: CCRF-CEM leukemia; conditions: 10 µM unless noted
[10] = test system: MOLT-4 leukemia; conditions: 10 µM unless noted

Row | SMILES | growth [1] | growth [2] | growth [3] | growth [4] | growth [5] | growth [6] | growth [7] | growth [8] | growth [9] | growth [10]
1 | COc1ccc(C(=O)c2c(N)c(C#N)cn2-c2cccc(OC)c2)cc1 | 28.8% | 38.7% | 32.4% | 33.8% | 69.2% | 38.5% | 30.5% | -1.17% (active) | 18.1% | 29.3%
2 | C#C[C@]1(O)CC[C@H]2[C@@H]3CC=C4c5sc(C6CCOCC6)nc5CC[C@]4(C)[C@H]3CC[C@@]21C | 94.6% | 84.2% | 82.9% | 83.9% | 113% | 88.2% | 84.5% | 96.9% | 52.3% | 38.3%
3 | COc1ccc(N2C(=O)c3cc(OC)c(OC)cc3NC2SCc2ccccc2)cc1 (stereo not given) | 99.6% | 91.8% | 102% | 88.4% | 129% | 94.3% | 104% | 107% | 105% | 88%
4 | N/C(=N\c1nc2c(Cl)cccc2s1)C(Cl)(Cl)Cl | 105% | 52.6% | 91.9% | 61% | 83.5% | 19.6% | 43.9% | 29.9% | 97.3% | 92.1%
5 | Clc1ccc(-c2nc3ccc(/C(=N\N=C\c4ccccc4)c4ccccc4)cc3[nH]2)cc1 | 96.1% | 93.4% | 93.4% | 83.3% | 95.9% | 92.1% | 77.2% | 65.7% | 71% | 59.3%
6 | CCCC(=O)NC(c1cccnc1)c1cc(C(C)=O)c2cccnc2c1O (stereo not given) | 62.8% | 22.3% | 43.9% | 13.6% | 39.1% | 14.5% | 20.5% | 56.6% | 20.8% | 25.1%
7 | O=c1oc2ccc(-c3ccc(F)cc3F)cc2c(=O)n1-c1ccc(F)c(F)c1 | -14.3% (active) | 9.2% (active) | 2.02% (active) | -12.4% (active) | 10.8% | 2.6% (active) | -15.4% (active) | -42.6% (active) | 16.4% | 6.43% (active)
8 | COc1ccc(-c2nnc(/N=C3/C(=O)Nc4ccc(Br)cc43)o2)cc1 | 101% | 91.7% | 107% | 81.3% | 143% | 93.7% | 88.8% | 91.9% | 96% | 96.1%
9 | COc1ccc(OC)c(NC2=C(Cl)C(=O)C(C)=C(C)C2=O)c1 | 95.7% | 77.4% | 92.8% | 92.4% | 172% | 100% | 94% | 91.6% | 12.9% | 36%
10 | Cc1ccc(-c2csc(N/N=C/c3nc4ccccc4n3C3CC3)n2)cc1 | 74.7% | 97.5% | 82.8% | 16.1% | 141% | 1.34% (active) | 77.9% | 78.3% | -20.9% (active) | 37.3%
11 | COc1ccc(-c2nnc(SCc3ccc(O)c4ncccc34)o2)cc1 | 48.3% | 57.8% | 46.6% | 8.44% (active) | 56.4% | 23.6% | 32.1% | 69.8% | 15.7% | 28.1%
12 | COc1ccc(-c2nnc(SCc3ccc(O)c4ncccc34)n2-c2ccccc2)cc1 | 33.8% | 23.6% | 24.3% | -12.2% (active) | 38.4% | 4.43% (active) | 11.5% | 35.3% | 10.7% | 17.2%
13 | O=C1Nc2ccc(Br)cc2/C1=N\c1nnc(-c2ccc(Cl)cc2)o1 | 87.6% | 72.5% | 85.7% | 62.3% | 187% | 74.9% | 59% | 69.4% | 35.7% | 36.6%
14 | O=C(/C=C1\C=CN(CCCCCCF)c2ccccc21)n1ccc2ccccc21 | 111% | 79% | 90.5% | 71.5% | 115% | 97.4% | 86.5% | 96.3% | 96.1% | 106%
15 | COc1ccc(S(=O)(=O)NCCCNc2nccc(-n3cnc4ccccc43)n2)cc1 | 103% | 84.4% | 92.4% | 67.2% | 103% | 88.2% | 68.8% | 81.9% | 91.4% | 77%
16 | Oc1ccccc1-c1nnc(SCc2ccc(O)c3ncccc23)n1-c1ccccc1 | 23.1% | -0.459% (active) | 14.5% | -9.38% (active) | 18.9% | 8.88% (active) | 11.3% | -6.54% (active) | 7.6% (active) | 18%
17 | COc1ccc(-c2cc(-c3cccc4ccccc34)n3c(n2)nc2ccccc23)cc1 | 79.1% | 74.9% | 36.9% | 29% | 43% | 19.7% | 21% | 41.5% | 9.05% (active) | 2.23% (active)
18 | O=C(c1cccc(F)c1)n1ccc2cc(NC(=S)Nc3cccnc3)ccc21 | 102% | 105% | 95.9% | 83.3% | 94.8% | 103% | 97% | 92.4% | 83.1% | 84.9%
19 | Cc1nn(-c2ccccc2)cc1/C=N/Nc1nc(Nc2ccccc2)nc(Nc2ccc(S(N)(=O)=O)cc2)n1 | 54.8% | 18.8% | 0.245% (active) | -4.7% (active) | 44.5% | 0.841% (active) | -27.8% (active) | -30.3% (active) | 8.85% (active) | 6.35% (active)
20 | O=C(CCCCCCN1CC(=O)N2[C@@H](c3ccc(Cl)c(F)c3)c3[nH]c4ccccc4c3C[C@H]2C1=O)NO | 104% | 87.9% | 83.8% | 75.3% | 107% | 92.1% | 70.8% | 106% | 41.2% | 45.3%
21 | Cc1ccc(NC(=O)c2ccc(CN3CCN(C)CC3)c(C(F)(F)F)c2)cc1Oc1ccc(-c2[nH]nc3ncnc(N)c23)cc1 | 84.1% | 109% | 80.7% | 83% | 119% | 83% | 92.1% | 113% | 8.05% (active) | 43%
22 | CCNCc1c(-c2cccc(OC(F)(F)F)c2)[nH]c2ccc(N3CCCC3)cc2c1=O | 42.3% | 88.1% | 28.2% | 31.9% | 90.5% | 34.4% | -9.12% (active) | -13.6% (active) | 7.62% (active) | 18.4%
23 | COc1ccc(C2CC(c3ccc(Nc4nc(NCCO)nc(Nc5ccc(Cl)cc5)n4)cc3)=Nc3c(N)nc(N)nc3N2)cc1 (stereo not given) | 89.5% | 107% | 85.1% | 56.2% | 107% | 90.1% | 61.1% | 42.7% | -17.9% (active) | 3.14% (active)
24 | O=C(Nc1cccc(-c2nc(-c3ccc(NC(=O)c4cccnc4)cc3Cl)no2)c1)Nc1ccc(NC(=O)C2CC2)c(C(F)(F)F)c1 | -55% (active) | -28% (active) | -60.8% (active) | 17.8% | -20.4% (active) | 9.95% (active) | -72.7% (active) | -69.6% (active) | -16.3% (active) | -39.7% (active)
